Reference: PubChem BioAssay (Tox21)
Calls of active or inactive are those of the source. Unless noted, calls follow the shape of the dose curve; as a rule, active = well fitted curve in the direction sought with a large enough effect in the repeat runs; inconclusive = weak or mixed curves; inactive = no such curve, though single readings can be large; an effect the other way counts as inactive or inconclusive.

Tests used:
[1] = qHTS assay for small molecules that induce genotoxicity in human embryonic kidney cells expressing luciferase-tagged ATAD5 (AID 651632); also: nearly all actives have a fitted effect of over 15% in size
Summary of the method: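 Luminescent reporter readout, HEK293T ATAD5-luc line: 16 hr drug exposure (37C, 5% CO2) followed by Amplite, 30 min RT.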

[2] = qHTS assay for small molecule agonists of the p53 signaling pathway - cell viability (AID 651633; calls by dose curve;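 also: p53RE-bla HCT reporter cells with a stable beta-lactamase p53 reporter; series mostly up to about 83 µM; nearly all actives have a fitted effect of over 30% in size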)
Summary of the method: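 Viability counter-read: CellTiter-Glo luminescence (30 min, room temperature) in the same p53RE-bla plates. These plates had been exposed to compounds for 16 h at 37 C.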

[3] = qHTS assay for small molecules that induce genotoxicity in human embryonic kidney cells expressing luciferase-tagged ATAD5 - cell viability (AID 651634; calls by dose curve; also: nearly all actives have a fitted effect of over 25% in size)
Summary of the method: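 Viability read: CellTiter-Fluor fluorescence, 30 min at 37C. Cells: HEK293T, luciferase-tagged ATAD5. Exposure: 15.5 hr, 37C, 5% CO2, compound or DMSO vehicle.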

[4] = qHTS assay for small molecule disruptors of the mitochondrial membrane potential - cell viability (AID 720634; calls by dose curve;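 also: human HepG2 liver cancer cells; series mostly up to about 83 µM; nearly all actives have a fitted effect of over 20% in size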)
Summary of the method: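 HepG2, 1 hr compound, 37 C. ATP luminescence via CellTiter-Glo, 30 min RT, same well as m-MPI.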

[5] = qHTS assay to test for compound auto fluorescence at 590 nm (red) in HepG2 cells (AID 720674)
Summary of the method: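 We screened compounds on adherent HepG2 cells, incubating them for an hour at 37 C in 5% CO2 before reading emission at 590 nm under 540 nm excitation; values reflect equivalence to Rose Bengal sodium fluorescence.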

[6] = qHTS assay to test for compound auto fluorescence at 535 nm (green) in HepG2 cells (AID 720675)
[7] = qHTS assay to test for compound auto fluorescence at 460 nm (blue) in HEK293 cells (AID 720678)
Summary of the method: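 Triamterene serves as the blue fluorophore standard. Compound signal at 405/460 nm is read in HEK293 wells (2,000 cells, 10% dialyzed FBS) after overnight treatment at 37C.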

[8] = qHTS assay to test for compound auto fluorescence at 590 nm (red) in HEK293 cells (AID 720679)
Summary of the method: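 We plated HEK293 cells in 10% dialyzed FBS medium, let them adhere for 4-5 hr, then added 23 nL compound. Overnight at 37C and 5% CO2 preceded fluorescence measurement at 540/590nm.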

[9] = qHTS assay to test for compound auto fluorescence at 535 nm (green) in HEK293 cells (AID 720680)
[10] = qHTS assay to test for compound auto fluorescence at 460 nm (blue) in HEK293 cell free culture (AID 720681)
Summary of the method: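 Blue fluorescence (Ex 405/Em 460 nm, triamterene-equivalent) was read immediately after pin transfer of compound or DMSO into medium (DMEM, 10% FBS) without cells.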

[11] = qHTS assay to test for compound auto fluorescence at 535 nm (green) in HEK293 cell free culture (AID 720682)
Summary of the method: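 Each library compound, or DMSO control, is added by pintool to medium alone, comprising DMEM and 10% FBS. Emission at 535 nm following 485 nm excitation is quantified against fluorescein.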

[12] = qHTS assay to test for compound auto fluorescence at 590 nm (red) in HEK293 cell free culture (AID 720683)
Summary of the method: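 Red-channel autofluorescence of compounds in culture medium (DMEM, 10% FBS), no cells, measured at 540/590 nm. Rose Bengal sodium is the reference fluorophore for equivalence.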

[13] = qHTS assay to test for compound auto fluorescence at 590 nm (red) in HepG2 cell free culture (AID 720684)
Summary of the method: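 Steps: dispense MEM/10% FBS medium, no cells; pin compound or DMSO vehicle; read red channel, Ex/Em 540/590 nm. Output given as Rose Bengal sodium equivalents.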

[14] = qHTS assay to test for compound auto fluorescence at 460 nm (blue) in HepG2 cell free culture (AID 720685)
Summary of the method: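 Compound (23 nL) or DMSO pinned into cell-free MEM with 10% FBS; blue fluorescence read at 405/460 nm excitation/emission, expressed as auto-fluorescence equivalency to triamterene.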

[15] = qHTS assay to test for compound auto fluorescence at 535 nm (green) in HepG2 cell free culture (AID 720686)
[16] = qHTS assay to test for compound auto fluorescence at 460 nm (blue) in HepG2 cells (AID 720687)
Summary of the method: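 Blue-channel autofluorescence (Ex/Em 405/460 nm, triamterene-equivalent) was measured after 1 hr compound exposure at 37 C, 5% CO2. Cells were HepG2, plated overnight at 37 C in MEM plus 10% FBS.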

[17] = molecular target: Glucocorticoid receptor (Homo sapiens) (UniProt P04150); assay: qHTS assay to identify small molecule agonists of the glucocorticoid receptor (GR) signaling pathway (AID 720691; active = well fitted activation curve with a large enough effect in the signal ratio in the repeat runs, not every such curve was filed as active; inconclusive = weak or mixed curves, or effect the other way; inactive = no such curve, though single readings can be large or run the other way; the % refers to the signal ratio; also: potency is read from the fitted curve at half-maximal effect)
Glucocorticoid receptor (Homo sapiens), sequence (P04150 whole entry, looked up): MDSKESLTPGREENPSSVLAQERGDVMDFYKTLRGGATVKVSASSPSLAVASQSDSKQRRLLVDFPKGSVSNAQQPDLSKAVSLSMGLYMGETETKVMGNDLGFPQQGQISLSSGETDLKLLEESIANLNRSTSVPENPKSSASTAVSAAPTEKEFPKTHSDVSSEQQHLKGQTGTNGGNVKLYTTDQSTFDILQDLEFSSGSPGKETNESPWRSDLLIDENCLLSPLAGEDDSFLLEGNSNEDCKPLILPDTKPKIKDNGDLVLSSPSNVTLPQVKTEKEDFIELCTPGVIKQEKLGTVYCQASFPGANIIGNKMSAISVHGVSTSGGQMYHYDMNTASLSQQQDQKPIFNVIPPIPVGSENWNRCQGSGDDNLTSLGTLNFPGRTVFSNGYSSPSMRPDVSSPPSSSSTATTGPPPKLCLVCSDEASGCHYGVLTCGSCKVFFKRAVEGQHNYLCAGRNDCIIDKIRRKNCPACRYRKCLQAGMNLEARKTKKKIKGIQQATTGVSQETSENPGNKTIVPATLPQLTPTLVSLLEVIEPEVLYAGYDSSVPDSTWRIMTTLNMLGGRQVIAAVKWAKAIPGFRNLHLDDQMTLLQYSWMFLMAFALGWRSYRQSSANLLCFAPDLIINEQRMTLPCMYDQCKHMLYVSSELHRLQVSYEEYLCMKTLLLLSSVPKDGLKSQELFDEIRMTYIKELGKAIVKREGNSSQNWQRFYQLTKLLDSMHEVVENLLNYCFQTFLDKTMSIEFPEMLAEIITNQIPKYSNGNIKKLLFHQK
Summary of the method: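 qHTS in GR-bla HeLa cells: 4 h settling at 37 C/5% CO2, 18 h compound incubation at 37 C, 2 h LiveBLAzer B/G FRET substrate at room temperature, fluorescence intensity measured.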

[18] = molecular target: Glucocorticoid receptor (Homo sapiens) (UniProt P04150); assay: qHTS assay to identify small molecule antagonists of the glucocorticoid receptor (GR) signaling pathway (AID 720692; active = well fitted inhibition curve with a large enough effect in the signal ratio in the repeat runs, not every such curve was filed as active; inconclusive = weak or mixed curves, or effect the other way; inactive = no such curve, though single readings can be large or run the other way; the % refers to the signal ratio)
Summary of the method: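 Inhibition of glucocorticoid signalling is measured in HeLa cells with a GRE-controlled beta-lactamase reporter; cells are co-treated with compound and 5 nM dexamethasone (final) for 18 h before FRET substrate readout.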

[19] = qHTS assay for small molecule disruptors of the mitochondrial membrane potential (AID 720635); also: potency is read from the fitted curve at half-maximal effect
Summary of the method: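 Mitochondrial membrane potential tracked with Mito-MPS dye, red aggregates (ex 540/em 590 nm) against green monomers (ex 490/em 535 nm). Compound treatment 1 hr at 37C, dye 30 min in HepG2.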
% is scaled to controls: 0 for no effect and ±100 for the full control effect.

Cc1ncc([N+](=O)[O-])n1CC(O)CCl (configuration not stated)
inactive: outcome [1] | outcome [2] | Potency [3] | outcome [4] | fluorescence, relative to Rose Bengal [5] -0.0192% [at 18.6 µM] | fluorescence, % of fluorescein control [6] -0.155% [at 18.6 µM] | fluorescence, % of triamterene [7] -0.195% [at 18.6 µM] | fluorescence, % of fluorescent control [8] -0.364% [at 18.6 µM] | fluorescence, % of fluorescein [9] -0.0185% [at 18.6 µM] | fluorescence, % of fluorescent control [10] -0.008% [at 18.6 µM] | activity change [11] 0.017% [at 18.6 µM] | fluorescence, % of fluorescent control [12] -0.0564% [at 18.6 µM] | fluorescence, % of Rose Bengal [13] 0.0054% [at 18.6 µM] | fluorescence, % of fluorescent control [14] -0.0905% [at 18.6 µM] | fluorescence, % of fluorescein control [15] -0.0146% [at 18.6 µM] | fluorescence, % of fluorescent control [16] -0.0428% [at 18.6 µM] | Potency [17] | outcome [18]

CC(=O)c1ccc(OCC(=O)N2CCCCC2)cc1
inactive: outcome [1] | outcome [2] | Potency [3] | Potency [19] | outcome [5] | outcome [6] | outcome [7] | outcome [8] | outcome [9] | outcome [10] | outcome [11] | outcome [12] | outcome [13] | outcome [14] | outcome [15] | outcome [16] | Potency [17] | outcome [18]

CCCCC(CC)COC(=O)c1ccccc1 (configuration not stated)
inactive: outcome [1] | outcome [2] | Potency [3] | outcome [5] | outcome [6] | outcome [7] | outcome [8] | outcome [9] | outcome [10] | outcome [11] | outcome [12] | outcome [13] | outcome [14] | outcome [15] | outcome [16] | Potency [17] | outcome [18]

CCc1nccnc1C
inactive: outcome [1] | outcome [2] | Potency [3] | outcome [5] | outcome [6] | outcome [7] | outcome [8] | outcome [9] | outcome [10] | outcome [11] | outcome [12] | outcome [13] | outcome [14] | outcome [15] | outcome [16] | Potency [17] | outcome [18]

CC(CC(=O)O)CC(C)(C)C (configuration not stated)
inactive: outcome [1] | outcome [2] | Potency [3] | outcome [5] | outcome [6] | outcome [7] | outcome [8] | outcome [9] | outcome [10] | outcome [11] | outcome [12] | outcome [13] | outcome [14] | outcome [15] | outcome [16]

O=S1(=O)CCCC1
inactive: outcome [1] | outcome [2] | Potency [3] | outcome [5] | outcome [6] | outcome [7] | outcome [8] | outcome [9] | outcome [10] | outcome [11] | outcome [12] | outcome [13] | outcome [14] | outcome [15] | outcome [16]

C=CCOCC(O)CCl (configuration not stated)
inactive: outcome [1] | outcome [2] | Potency [3] | outcome [4] | outcome [5] | outcome [6] | outcome [7] | outcome [8] | outcome [10] | outcome [11] | outcome [12] | outcome [13] | outcome [14] | outcome [15] | outcome [16] | Potency [17] | outcome [18]

O=C1NC2NC(=O)NC2N1 (configuration not stated)
inactive: outcome [1] | outcome [2] | Potency [3] | Potency [19] | outcome [5] | outcome [6] | outcome [7] | outcome [8] | outcome [10] | outcome [11] | outcome [12] | outcome [13] | outcome [14] | outcome [15] | outcome [16]

CC(=O)OCC(=O)[C@@]1(O)[C@H](OC(C)=O)C[C@H]2[C@@H]3CCC4=CC(=O)C=C[C@]4(C)[C@@]3(F)[C@@H](O)C[C@@]21C
active: Potency [17] 0.134 µM [inconclusive]
inactive: outcome [1] | outcome [2] | Potency [3] | outcome [4] | outcome [5] | outcome [6] | outcome [7] | outcome [8] | outcome [10] | outcome [11] | outcome [12] | outcome [13] | outcome [14] | outcome [15] | outcome [16]

Cc1ccccc1N1CCN(CCc2nnc3n2CCCC3)CC1
inactive: outcome [1] | outcome [2] | Potency [3] | outcome [4] | outcome [5] | outcome [6] | outcome [7] | outcome [8] | outcome [10] | outcome [11] | outcome [12] | outcome [13] | outcome [14] | outcome [15] | outcome [16] | outcome [18]

OC[C@@H](O)[C@H](O)[C@@H](O)[C@@H](O)CO
inactive: outcome [1] | outcome [2] | Potency [3] | outcome [4] | outcome [5] | outcome [6] | outcome [7] | outcome [8] | outcome [9] | outcome [10] | outcome [11] | outcome [12] | outcome [13] | outcome [14] | outcome [15] | outcome [16]

CC(C)COC(=O)CCCCC(=O)OCC(C)C
inactive: outcome [1] | outcome [2] | Potency [3] | outcome [4] | outcome [5] | outcome [6] | outcome [7] | outcome [8] | outcome [9] | outcome [10] | outcome [11] | outcome [12] | outcome [13] | outcome [14] | outcome [15] | outcome [16]

COc1ccc(NS(=O)(=O)c2ccc(N)cc2)nn1
inactive: outcome [1] | outcome [2] | Potency [3] | outcome [4] | fluorescence, relative to Rose Bengal [5] 0.178% [at 18.6 µM] | fluorescence, % of fluorescein control [6] -0.0175% [at 18.6 µM] | fluorescence, % of triamterene [7] -0.19% [at 18.6 µM] | fluorescence, % of fluorescent control [8] -0.981% [at 18.6 µM] | fluorescence, % of fluorescein [9] -0.0152% [at 18.6 µM] | fluorescence, % of fluorescent control [10] 0.201% [at 18.6 µM] | activity change [11] -0.0484% [at 18.6 µM] | fluorescence, % of fluorescent control [12] -0.041% [at 18.6 µM] | fluorescence, % of Rose Bengal [13] -0.359% [at 18.6 µM] | fluorescence, % of fluorescent control [14] -0.109% [at 18.6 µM] | fluorescence, % of fluorescein control [15] -0.0862% [at 18.6 µM] | fluorescence, % of fluorescent control [16] 0.0805% [at 18.6 µM] | Potency [17] | outcome [18]

Oc1ccccc1Cc1ccccc1O
active: Potency [19] 7.7 µM
inactive: outcome [1] | outcome [2] | Potency [3] | outcome [5] | outcome [6] | outcome [7] | outcome [8] | outcome [10] | outcome [11] | outcome [12] | outcome [13] | outcome [14] | outcome [15] | outcome [16] | Potency [17] | outcome [18]

Cc1cccc(C(=O)O)c1[N+](=O)[O-]
inactive: outcome [1] | outcome [2] | Potency [3] | outcome [4] | outcome [5] | outcome [6] | outcome [7] | outcome [8] | outcome [9] | outcome [10] | outcome [11] | outcome [12] | outcome [13] | outcome [14] | outcome [15] | outcome [16]
